The source of these data is PubChem BioAssay (NCATS).

Values without a mark were called inactive. Inconclusive results are not listed. Activity calls are given as the source filed them. Unless noted, the call rests on the fitted dose curve; in most records, active means well fitted curve in either direction with a large enough effect (not every such curve was filed as active); inconclusive means small, poorly fitted or top-dose-only effect, or another doubt; inactive means flat fitted curve, though single readings scatter. A value given as a limit tells only on which side of the number the result lay.

Test [1] deals with Lysosomal acid glucosylceramidase (Homo sapiens) (UniProt P04062). Description: Glucocerebrosidase-p2 (AID 348; in the data active means potency below about 10 µM; further: potency means the concentration at half of the fitted maximal effect). To be noted: purified GBA, blue fluorogenic substrate, 40 min. In short, it runs like this:
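Normal human glucocerebrosidase (0.2 nM) with blue fluorogenic substrate (80 uM final) in citrate/phosphate pH 5.9 with 10mM sodium taurocholate, 0.01% tween-20; 40 min RT, NaOH/glycine stop; fluorescence Ex 365/Em 440; AC50 from a titration from 0.6 nM upwards.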

Test [2] in a line: AP1 Signaling Pathway (AID 357).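 Further: ME-180 reporter cells stimulated with EGF at its EC50 level; on the % scale 0 is the no-effect control and ±100 the full control effect.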 To be noted: ME-180 AP-1-bla reporter, EGF-induced, beta-lactamase ratio, 5 h; at 7.69 µM (top of the series) unless noted. In short, it runs like this:
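Cells are seeded overnight, exposed to compound titrations and an EC50 level of EGF for 5 hours at 37 °C, then loaded with CCF4 dye for 2.5 hours. Beta-lactamase activity under the AP-1 element is read as a blue/green ratio.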

The target in test [3] is Cytochrome P450 1A2 (Homo sapiens) (UniProt P05177). Description: p450-cyp1a2 (AID 410; calls by dose curve; further: potency means the concentration at half of the fitted maximal effect;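 on activity change, negative = inhibition: -100% = full effect of reference inhibitor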). To be noted: recombinant CYP1A2, luciferin-ME demethylation, luminescence; series mostly up to 57 µM. In short, it runs like this:
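Luminescent demethylation readout: Luciferin-ME (100uM, equal to Km) turned over by 20nM CYP1A2 for 60 min at room temperature after NADPH regeneration addition, following 10 min compound preincubation. Normalization used 57 uM furafylline as full inhibition.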

Test [4] in a line: NFAT Signaling Pathway (AID 444).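 Further: carbachol stimulus at about its EC50 of 1 µM final; on the % scale 0 is the no-effect control and ±100 the full control effect.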 To be noted: Jurkat NFAT-bla M1, carbachol, beta-lactamase ratio, 5 h; at 7.69 µM (top of the series) unless noted. The essentials:
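Jurkat cells carrying an NFAT-driven β-lactamase reporter and co-transfected muscarinic M1 receptor were treated with compound plus carbachol (1 uM final, an EC50 level) for 5 h at 37 °C. CCF4 loading followed for 1 h at RT; 460/530 nm ratio gave %activity.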

Test [5] can be described thus: Stat Signaling Pathway (AID 446).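 Further: ME-180 cervical cancer cells given 40 pM IL-6 alongside compound; SIE-controlled beta-lactamase reporter measured as 460/530 nm FRET emission ratio; on the % scale 0 is the no-effect control and ±100 the full control effect.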 The following applies: ME-180 (cervical carcinoma) SIE beta-lactamase reporter, IL-6 stimulated, 5 h; at 7.69 µM (top of the series) unless noted. In short, it runs like this: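 Emission at 460 and 530 nm (excitation 405 nm) reports SIE-controlled beta-lactamase in ME-180 cells. Cells received compound with 40 pM IL-6 for 5 hrs at 37 C; data scaled between 300 pM IL-6 and 125 nM JAK-inhibitor controls.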

Test [6] has as its target Glucocorticoid receptor (Homo sapiens) (UniProt P04150). Description: GR-EFC Redistribution (AID 451; calls by dose curve; further: potency means the concentration at half of the fitted maximal effect). To be noted: CHO-K1 GR-EFC translocation, beta-gal luminescence, 2 h. In short, it runs like this: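 CHO-K1 cells stably expressing nuclear-localized β-gal enzyme acceptor and GR fused C-terminally to the enzyme donor fragment; ligand-driven nuclear translocation restores β-gal by complementation. Compounds titrated up to 46 uM final, 2 h at 37 °C; luminescence read.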

Test [7] deals with Mitogen-activated protein kinase 10 (Mus musculus) (UniProt Q61831). Description: JNK3 AlphaScreen Assay (AID 530).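 Further: kinase came from lysate of stimulated human HepG2 cells; on the % scale 0 is the no-effect control and ±100 the full control effect.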 To be noted: JNK3 lysate, c-Jun phosphorylation; series mostly up to 57.1 µM. The essentials: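 Phosphorylation of biotinylated GST-cJun(1-79) at Ser73 is measured by AlphaScreen proximity luminescence. Enzyme is JNK3 in HepG2 lysates activated with interleukin-1beta and tumor necrosis factor alpha; ATP is 10 uM final.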
In general terms: Alpha assays give light when donor and acceptor beads are brought close together.

For test [8], the target named is 3',5'-cyclic-AMP phosphodiesterase 4B (Homo sapiens) (UniProt Q07343). Description: qHTS Assay for Inhibitors of PDE-IV (AID 607; active means well fitted activation curve with a large enough effect in the main read-out, with a control signal flat, not every such curve was filed as active; further: % of control where 0% means no effect). To be noted: HEK293 ACTOne CNG channel cells, membrane potential fluorescence; series mostly up to 22.9 µM. In short, it runs like this:
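The readout is membrane depolarisation from a cAMP-sensing CNG channel, detected with a potential dye at ex 535/em 590. Cells were HEK293-derived (endogenous PDE-IV) at 1000 cells/well, titrated up to 22.9 uM final.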
(In general: In qHTS, concentration-response curves come from the screen itself.)

Test [9] deals with Cytochrome P450 3A4 (Homo sapiens) (UniProt P08684). Description: qHTS Assay for Activators of Cytochrome P450 3A4 (AID 885; active means well fitted curve in the direction sought with a large enough effect; an effect the other way counts as inactive or inconclusive; further: nearly all actives have a fitted effect of over 65% in size). To be noted: recombinant CYP3A4, Luciferin-PPXE luminescence, 60 min; series mostly up to 57.1 µM. In short, it runs like this:
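Activators are scored by enhanced luminescence from CYP3A4 conversion of luciferin-PPXE (25uM, equal to KM) to luciferin, after 60 min at RT with an NADPH-regenerating system.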

Test [10] in a line: Primary qHTS for small molecule stabilizers of the endoplasmic reticulum resident proteome: Secreted ER Calcium Modulated Protein (SERCaMP) assay (AID 1508630; active means well fitted curve in the direction sought with a large enough effect; an effect the other way counts as inactive or inconclusive; further: on the % scale 0 is the no-effect control and ±100 the full control effect). To be noted: SH-SY5Y GLuc-SERCaMP (Gaussia luciferase released on ER calcium loss) secretion, thapsigargin, luminescence; series mostly up to 38.4 µM. In short, it runs like this:
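The SH-SY5Y reporter protocol was run at 3 concentrations up to 38.3 uM (primary) or 11 concentrations (follow-up): 16 h compound, 100 nM thapsigargin for 4 h, then extracellular luciferase luminescence.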

Test [11] concerns the target Glucocorticoid receptor (Homo sapiens) (UniProt P04150). Description: GR-GFP Redistribution (AID 450;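 active means compounds whose dose series gives a full or clear partial fitted curve of increased nuclear translocation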; further: potency means the concentration at half of the fitted maximal effect). To be noted: U2OS GR-GFP nuclear translocation, laser cytometry, 2 h.
Test [12] is described as follows: Confirmation and Secondary Assay for Modulators of Hemoglobin Beta Chain Splicing at IVS2 654 locus (AID 910; active means well fitted curve in the direction sought with a large enough effect; an effect the other way counts as inactive or inconclusive;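 further: per-well total GFP intensity by laser scanning cytometry after 2-day treatment; % of control where 0% means no effect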). The following applies: HeLa EGFP-654 splicing reporter, GFP fluorescence, 48 h; series mostly up to 38.3 µM. In short, it runs like this: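 HeLa cells stably carrying EGFP interrupted by mutant beta-globin IVS2-654 intron (CMV-driven) were treated with compound for 2 days at 37C; corrected splicing was scored as total peak GFP intensity per well (488 nm excitation, 500-520 nm emission).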

Test [13] can be described thus: Confirmation and Secondary Assay for Modulators of Hemoglobin Beta Chain Splicing at IVS2 705 locus (AID 930; active means well fitted curve in the direction sought with a large enough effect; an effect the other way counts as inactive or inconclusive;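 further: HeLa cells stably expressing the EGFP-705 splicing reporter; GFP fluorescence per well restored by corrected splicing of the IVS2-705 intron in EGFP; % of control where 0% means no effect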). To be noted: HeLa EGFP-705 splicing reporter, GFP fluorescence, 48 h; series mostly up to 38.3 µM. The essentials:
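First, HeLa EGFP-705 cells are seeded at 500/well in Optimem with 2% FCS and left overnight. Next, compound or DMSO is added for 2 days. Finally wells are laser-scanned and total peak GFP intensity scored.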

Test [14] addresses Ubiquitin carboxyl-terminal hydrolase 1 (Homo sapiens) (UniProt O94782). Description: Inhibitors of USP1/UAF1: Pilot qHTS (AID 504865; active means well fitted curve in the direction sought with a large enough effect; an effect the other way counts as inactive or inconclusive;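 further: rhodamine fluorescence freed from ubiquitin-rhodamine substrate followed over time; top concentration of the series differs between compounds; on the % scale 0 is the no-effect control and ±100 the full control effect; nearly all actives have a fitted effect of over 35% in size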). The following applies: purified USP1/UAF1, Ub-rhodamine cleavage fluorescence; series mostly up to 54.9 µM. In short, it runs like this: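 USP1/UAF1 complex at 1 nM preincubated 15 min at room temperature with compound, then Ub-Rho substrate added at 150 nM final. Fluorescence (480/540 nm) read kinetically in 50 mM HEPES pH 7.8, 0.5 mM EDTA, 1 mM TCEP, 0.1 mg/ml BSA, 0.01% Tween-20.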

The target of test [15] is Cytochrome P450 2C19 (Homo sapiens) (UniProt P33261). Description: qHTS Assay for Inhibitors and Substrates of Cytochrome P450 2C19 (AID 899; active means well fitted curve in the direction sought with a large enough effect; an effect the other way counts as inactive or inconclusive; further: potency means the concentration at half of the fitted maximal effect; nearly all actives have a fitted effect of over 60% in size). The following applies: recombinant CYP2C19, luciferin-H EGE luminescence; series mostly up to 57.1 µM. In short, it runs like this:
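NADPH-dependent conversion of Luciferin-H EGE (10uM, at KM) by 5nM enzyme in 50mM KPO4, 60 min at 37C following 10 min compound preincubation. Stopped with luciferin detection buffer; luminescence read after 20 min.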

Chain of Glucocorticoid receptor (Homo sapiens) (P04150 whole entry, looked up, the tested form may be a part): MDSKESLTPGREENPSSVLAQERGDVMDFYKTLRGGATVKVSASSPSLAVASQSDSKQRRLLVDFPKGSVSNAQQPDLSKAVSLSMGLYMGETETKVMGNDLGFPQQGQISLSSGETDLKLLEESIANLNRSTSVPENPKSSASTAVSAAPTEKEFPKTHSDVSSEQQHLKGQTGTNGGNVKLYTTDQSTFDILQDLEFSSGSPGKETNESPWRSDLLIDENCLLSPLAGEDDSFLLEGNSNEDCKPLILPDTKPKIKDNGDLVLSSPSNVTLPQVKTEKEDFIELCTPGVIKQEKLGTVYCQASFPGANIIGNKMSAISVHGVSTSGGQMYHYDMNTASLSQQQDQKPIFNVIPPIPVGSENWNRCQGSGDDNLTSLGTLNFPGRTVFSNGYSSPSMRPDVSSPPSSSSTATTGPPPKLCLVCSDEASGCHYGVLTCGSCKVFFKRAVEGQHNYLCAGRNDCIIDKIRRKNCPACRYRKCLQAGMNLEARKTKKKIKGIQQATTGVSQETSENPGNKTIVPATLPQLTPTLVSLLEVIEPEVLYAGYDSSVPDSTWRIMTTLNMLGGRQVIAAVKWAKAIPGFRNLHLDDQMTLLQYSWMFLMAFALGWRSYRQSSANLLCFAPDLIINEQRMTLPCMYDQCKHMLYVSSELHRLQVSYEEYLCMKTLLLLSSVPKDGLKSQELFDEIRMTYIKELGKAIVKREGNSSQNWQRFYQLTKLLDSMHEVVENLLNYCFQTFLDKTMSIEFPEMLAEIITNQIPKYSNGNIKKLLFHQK
Chain of Cytochrome P450 3A4 (Homo sapiens) (P08684 whole entry, looked up): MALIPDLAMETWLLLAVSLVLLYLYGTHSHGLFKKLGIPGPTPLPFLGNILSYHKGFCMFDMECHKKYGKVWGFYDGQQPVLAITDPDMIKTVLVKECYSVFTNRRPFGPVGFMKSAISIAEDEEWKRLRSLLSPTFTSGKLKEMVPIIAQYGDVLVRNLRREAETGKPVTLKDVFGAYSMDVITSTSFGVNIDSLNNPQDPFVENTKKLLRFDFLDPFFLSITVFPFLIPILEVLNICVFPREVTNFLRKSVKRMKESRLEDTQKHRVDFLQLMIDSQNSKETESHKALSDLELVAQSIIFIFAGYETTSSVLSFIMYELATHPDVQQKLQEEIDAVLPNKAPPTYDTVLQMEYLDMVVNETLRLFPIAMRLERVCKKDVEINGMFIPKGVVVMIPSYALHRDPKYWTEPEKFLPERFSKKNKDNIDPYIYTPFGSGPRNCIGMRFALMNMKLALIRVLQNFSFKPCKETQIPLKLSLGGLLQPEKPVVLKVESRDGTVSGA
Chain of 3',5'-cyclic-AMP phosphodiesterase 4B (Homo sapiens) (Q07343 whole entry, looked up): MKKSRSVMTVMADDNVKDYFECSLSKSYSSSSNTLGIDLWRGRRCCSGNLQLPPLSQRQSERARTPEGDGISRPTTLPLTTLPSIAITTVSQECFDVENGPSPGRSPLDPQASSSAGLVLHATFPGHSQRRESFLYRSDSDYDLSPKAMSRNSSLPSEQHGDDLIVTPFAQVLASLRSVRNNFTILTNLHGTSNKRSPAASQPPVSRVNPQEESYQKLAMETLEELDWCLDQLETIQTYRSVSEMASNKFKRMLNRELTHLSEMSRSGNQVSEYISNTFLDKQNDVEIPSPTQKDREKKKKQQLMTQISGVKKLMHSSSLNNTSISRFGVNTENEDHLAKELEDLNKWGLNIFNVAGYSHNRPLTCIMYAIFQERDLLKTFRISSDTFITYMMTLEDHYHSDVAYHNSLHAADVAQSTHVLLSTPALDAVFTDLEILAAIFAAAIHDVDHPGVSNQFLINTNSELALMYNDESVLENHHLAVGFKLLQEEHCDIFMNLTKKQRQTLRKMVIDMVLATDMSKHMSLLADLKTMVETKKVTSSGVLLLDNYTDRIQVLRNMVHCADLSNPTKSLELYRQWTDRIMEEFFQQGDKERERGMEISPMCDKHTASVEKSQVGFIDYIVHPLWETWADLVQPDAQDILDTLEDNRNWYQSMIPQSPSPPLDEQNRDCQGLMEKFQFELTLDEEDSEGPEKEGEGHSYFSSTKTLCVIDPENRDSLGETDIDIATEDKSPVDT
Chain of Cytochrome P450 1A2 (Homo sapiens) (P05177 whole entry, looked up): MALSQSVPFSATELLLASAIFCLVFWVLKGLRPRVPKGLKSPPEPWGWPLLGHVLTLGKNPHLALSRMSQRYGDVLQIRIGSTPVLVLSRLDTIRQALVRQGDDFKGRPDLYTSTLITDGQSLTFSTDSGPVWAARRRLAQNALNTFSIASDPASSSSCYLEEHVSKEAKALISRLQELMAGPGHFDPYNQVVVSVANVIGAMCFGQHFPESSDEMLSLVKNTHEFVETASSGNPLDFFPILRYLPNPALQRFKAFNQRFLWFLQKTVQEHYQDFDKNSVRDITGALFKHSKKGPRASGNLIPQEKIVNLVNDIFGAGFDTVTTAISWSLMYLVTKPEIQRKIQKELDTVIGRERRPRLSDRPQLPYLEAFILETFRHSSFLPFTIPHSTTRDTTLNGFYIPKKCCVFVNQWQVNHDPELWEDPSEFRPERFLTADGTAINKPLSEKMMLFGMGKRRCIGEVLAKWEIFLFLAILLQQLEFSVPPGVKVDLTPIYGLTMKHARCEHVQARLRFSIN
Chain of Lysosomal acid glucosylceramidase (Homo sapiens) (P04062 whole entry, looked up): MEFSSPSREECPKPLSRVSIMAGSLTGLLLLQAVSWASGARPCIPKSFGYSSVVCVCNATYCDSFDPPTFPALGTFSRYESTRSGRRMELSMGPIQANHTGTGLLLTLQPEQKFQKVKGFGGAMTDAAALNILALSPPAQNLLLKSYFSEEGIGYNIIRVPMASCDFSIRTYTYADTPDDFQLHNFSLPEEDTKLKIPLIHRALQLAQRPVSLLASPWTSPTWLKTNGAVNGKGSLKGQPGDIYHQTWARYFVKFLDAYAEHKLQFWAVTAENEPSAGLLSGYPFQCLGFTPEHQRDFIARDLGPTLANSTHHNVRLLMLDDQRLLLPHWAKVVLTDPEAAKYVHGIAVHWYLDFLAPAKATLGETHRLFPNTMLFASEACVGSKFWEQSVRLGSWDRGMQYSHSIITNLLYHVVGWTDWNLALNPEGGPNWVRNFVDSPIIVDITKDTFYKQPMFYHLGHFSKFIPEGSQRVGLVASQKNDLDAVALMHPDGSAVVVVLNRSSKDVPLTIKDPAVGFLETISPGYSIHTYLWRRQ
Chain of Cytochrome P450 2C19 (Homo sapiens) (P33261 whole entry, looked up): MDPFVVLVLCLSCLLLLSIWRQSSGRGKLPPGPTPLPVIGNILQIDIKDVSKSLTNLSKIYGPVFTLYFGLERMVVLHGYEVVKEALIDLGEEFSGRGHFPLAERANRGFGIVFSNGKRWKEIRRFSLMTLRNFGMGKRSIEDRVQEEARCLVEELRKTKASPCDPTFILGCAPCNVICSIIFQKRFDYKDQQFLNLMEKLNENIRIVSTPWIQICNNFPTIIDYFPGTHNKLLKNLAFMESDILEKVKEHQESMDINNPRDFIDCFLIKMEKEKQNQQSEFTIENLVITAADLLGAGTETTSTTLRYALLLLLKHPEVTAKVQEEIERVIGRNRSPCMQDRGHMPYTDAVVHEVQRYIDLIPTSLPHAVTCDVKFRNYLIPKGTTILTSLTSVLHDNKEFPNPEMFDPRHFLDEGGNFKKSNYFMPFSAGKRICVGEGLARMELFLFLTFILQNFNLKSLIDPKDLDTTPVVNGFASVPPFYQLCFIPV
Chain of Ubiquitin carboxyl-terminal hydrolase 1 (Homo sapiens) (O94782 whole entry, looked up): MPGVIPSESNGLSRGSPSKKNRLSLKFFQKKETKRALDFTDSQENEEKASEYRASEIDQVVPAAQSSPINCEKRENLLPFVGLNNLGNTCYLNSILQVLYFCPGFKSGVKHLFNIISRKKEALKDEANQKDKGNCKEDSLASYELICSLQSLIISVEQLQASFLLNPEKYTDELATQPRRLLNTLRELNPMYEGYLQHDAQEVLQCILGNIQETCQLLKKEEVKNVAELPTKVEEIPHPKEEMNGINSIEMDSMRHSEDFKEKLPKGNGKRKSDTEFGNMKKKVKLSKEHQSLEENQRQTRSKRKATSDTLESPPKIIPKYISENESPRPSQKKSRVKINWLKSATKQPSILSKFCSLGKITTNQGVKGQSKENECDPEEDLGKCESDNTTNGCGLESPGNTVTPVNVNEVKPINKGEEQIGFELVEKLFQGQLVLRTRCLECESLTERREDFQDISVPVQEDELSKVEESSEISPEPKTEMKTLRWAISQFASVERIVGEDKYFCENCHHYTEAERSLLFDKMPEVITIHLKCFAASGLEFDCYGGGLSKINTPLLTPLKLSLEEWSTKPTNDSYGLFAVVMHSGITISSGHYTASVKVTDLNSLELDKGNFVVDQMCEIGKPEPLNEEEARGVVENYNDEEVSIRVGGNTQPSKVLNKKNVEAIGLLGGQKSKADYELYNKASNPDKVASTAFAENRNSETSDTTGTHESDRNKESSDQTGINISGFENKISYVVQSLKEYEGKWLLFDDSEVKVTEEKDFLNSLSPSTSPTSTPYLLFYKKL

In the case of `CS(=O)(=O)N1CCC2(CC1)CN(c1ncccn1)C2`, the Potency in test [1] was greater than 11.4 µM; in test [6], greater than 46 µM. The activity change, negative = inhibition is -16% in [2] and -5.62% in test [4]. The Potency result in test [3], in test [7], in [8] and in [9] was “inactive” each time. In test [5], the activity, negative = inhibition is 6.56%. In addition, in test [10], the outcome was inactive.

`FC(F)(F)c1ccccc1-c1cncnc1NCCc1cnc[nH]1`: the Potency in [1] is greater than 11.4 µM; in test [3] it was 6.31 µM (active); in test [11], greater than 46 µM; in test [6], greater than 46 µM. The activity change, negative = inhibition in test [2] was -1.69%. Moreover, the activity, negative = inhibition in test [5] was -1.23%. Besides, the Potency result in [7], in [8], in test [12] and in test [14] was “inactive” in each case. The call in [13] and in test [10] was inactive.

As to `CC(C)NC(=O)N1CC[C@@]2(CCCN(C(=O)c3cccc(F)c3)C2)C1`, the Potency in test [1] is greater than 11.4 µM; in [6], greater than 46 µM. The figures for the activity change, negative = inhibition in [2] and in test [4] were -5.48% and 10.1%, respectively. Besides, the Potency result in test [3], in [7] and in [8] was “inactive” throughout. In addition, the outcome in test [10] was inactive.

As to `O=C(c1cnccn1)N1CCC2(CC1)CN(c1ccccc1)C2`, the Potency is greater than 11.4 µM in test [1] and greater than 46 µM in [6]. The activity change, negative = inhibition in test [2] is -9.4%; in test [4] it was 14%. Also, the Potency entry in test [3] and in test [8] was “inactive” each time. The activity, negative = inhibition in [5] is -6.18%. In addition, in test [10], the outcome was inactive.

Turning to `COc1ncc2ncc(=O)n(Cc3ccc(F)cc3)c2n1`, the Potency is greater than 11.4 µM in test [1], 12.6 µM (active) in [3], greater than 46 µM in test [6] and 7.94 µM (active) in [15]. The activity change, negative = inhibition in [2] was -11.8%; in test [4] it was -5.96%. Besides, the activity, negative = inhibition in [5] is -7.56%. Also, the Potency result in [7], in test [8] and in test [9] was “inactive” each time. The outcome in test [10] was inactive.

Regarding `O=C(c1cnccn1)N1CCC2(CC1)CN(c1cccc(-c3ccccc3)c1)C2`, the Potency in test [1] is greater than 11.4 µM; in test [3] it was 15.8 µM (active); in test [6] it was greater than 46 µM. Moreover, the results for the activity change, negative = inhibition in test [2] and in test [4] were -8.05% and -5.73%, respectively. Also, the Potency entry in test [8] and in [9] was “inactive” each time. The result in test [10] was inactive.

For the compound `CC(=O)N1CCC2(CCCN(Cc3nccs3)C2)CC1`, the Potency is greater than 11.4 µM in test [1], greater than 46 µM in [6] and 5.01 µM (active) in test [15]. The activity change, negative = inhibition in test [2] was 3.8%; in test [4], -6.07%. For the same compound, the Potency result in test [3], in test [7], in test [8] and in test [9] was “inactive” throughout. Moreover, the activity, negative = inhibition in [5] is 6.5%. In addition, in test [10], the outcome was inactive.

`COc1ccc(NC(=O)N2CCCC3(CCN(C(=O)c4ccco4)CC3)C2)cc1`: the Potency was greater than 11.4 µM in test [1] and greater than 46 µM in test [6]. Also, the activity change, negative = inhibition was -17.6% in [2] and 7.9% in test [4]. The Potency entry in test [3], in [7], in test [8] and in test [9] was “inactive” throughout. Moreover, in [5], the activity, negative = inhibition was -11.8%. Besides, in test [10], the outcome was inactive.
